Reference: the supplement of paper PMC10338343
± gives the standard deviation.

The sequences below were run on MILI (PIWIL2) piRISC loaded with piRNA #1 (26 nt) (assay: pre-steady-state target cleavage rate (min^-1); guide: piRNA #1 5'p-UGAGGUAGUAGGUUGUAUAGUAUCCA; MIWI and MILI are mouse PIWI proteins and EfPiwi is from a freshwater sponge; tags in brackets are library labels; higher = faster piRNA-guided slicing of the target). Details: auxiliary factor: 500 nM mouse GTSF1.
Outline: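 Sequencing of uncleaved targets, normalised to depth and to weakly complementary targets, was the readout of this Cleave-'n-Seq assay. A transcribed, DNA-blocked target RNA library (0.1 nM) was mixed with 1 nM active affinity-purified piRISC carrying one synthetic guide, with or without 500 nM GTSF1 partner protein, in HEPES–potassium acetate buffer at 33 °C for 0–8 or 0–960 min. Three trials were pooled, k3 was capped at 0.0001 min^-1, and a burst-and-steady-state fit gave the pre-steady-state cleavage rate.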

| Sequence | pre-steady-state target cleavage rate |
| --- | --- |
| GGAGACCUAUGUAUACGACCUACUACCUCA | 0.0178 ± 0.0033 |
| GGAGACGAAACUAUAGAACCUACUACCUCA | 0.146 ± 0.014 |
| GGAGACCUAUGAUAACAACCUACUACCUCG [g2:g16:cont:t1G] | 0.00536 ± 0.0027 |
| GGAGACCUAUGAAUACAACCUACGUACCUCA | 0.00396 ± 0.0023 |
| GGAGACGUUACUAUACAACCUACUUCCUCA | 0.0496 ± 0.013 |
| GGAGACCUAUGAUAUGUUGCUAGAACCUCA | < 0.0001 |
| GGAGACCUAUCUAUACAACCUACAUACCUCA | 0.113 ± 0.015 |
| GGAGAGGAUACUAUACUUGCUACUACCUCA | 0.0407 ± 0.0049 |
| GGAGACCUAUGAUAUGAACCACUACCUCA | < 0.0001 |
| GGAGACCUUACUAAACAACCUUCUACCUCA | 0.00652 ± 0.0027 |
| GGAGACCUAUCUAUACAACGUACAACCUCA | 0.0149 ± 0.0048 |
| GGAGACCUAUGUUUAGAACCUACUACCUCA | 0.00346 ± 0.0023 |
| GGAGACCUAACUAUACAACCUACUAGCCUCA | 0.186 ± 0.035 |
| GGAGACCUAUGAUAUGAAGCUACUUCCUCA | < 0.0001 |
| GGAGACCUAUGAUUACGACCUACUACCUCA | 0.00341 ± 0.003 |
| GGAGACCUAUGAAUACAACCUACUGACCUCA | 0.00755 ± 0.0029 |
| GGAGACCUAUGAUAUGUACCUACUACCGCA | < 0.0001 |
| GGAGACCUAUGUAUUCAACCUACUUCCUCA | 0.00515 ± 0.0026 |
| GGAGACCUUACUAUACAACGUUCUACCUCA | 0.00546 ± 0.0015 |
| GGAGACCUAUGAUAUGUUCCUACUAGGUCA | < 0.0001 |

| Sequence | pre-steady-state target cleavage rate |
| --- | --- |
| GGAGACCUAUGAUAAGAACCUACUUCCUCA | < 0.0001 |
| GGAGACGAUACAAUACAACCUACUACCUCA | 0.158 ± 0.012 |
| GGAGACCAUUCUAUACAACCAACUACCUCA | 0.0079 ± 0.0026 |
| GGAGACCUAAGUAUACAACCUACUACCUGA | 0.0424 ± 0.0093 |
| GGAGACCUAACUAUACUUCCUACUACCUCA | 0.054 ± 0.011 |
| GGAGACCUAACUAUACAACCUACAACCUCA | 0.108 ± 0.026 |
| GGAGACCUAUGAUAACAACCUACUACCUCU [g2:g16:cont:t1U] | 0.00588 ± 0.0024 |
| GGAGAGGAUACUAUACAACCAUCUACCUCA | 0.00516 ± 0.0022 |
| GGAGAGGAUACAUAACAACCUACUACCUCA | 0.123 ± 0.011 |
| GGAGACCUAACUUAUACAACCUACUACCUCA | 0.0771 ± 0.019 |
| GGAGACCUAUGAUUACAACCUACUACCAUCA | 0.00378 ± 0.0028 |
| GGAGACCUAUGAAUACAACCUACUACCGCA | 0.00764 ± 0.003 |
| GGAGACCUAUCUAUACUACCUACUACCACA | 0.117 ± 0.015 |
| GGAGACCUAUGAUAUGUUCCUUCUACCACA | < 0.0001 |
| GGAGACCUAACUAUACAUCGUACUACCUCA | 0.0246 ± 0.0074 |
| GGAGACCUAUGAUUACAACCUACCACCUCA | 0.00484 ± 0.0035 |
| GGAGACCUAUCUAUACAAACUACUACCUCA | 0.171 ± 0.015 |
| GGAGACCUAUGAAUACAACCUACUAUCCUCA | 0.00841 ± 0.0026 |
| GGAGACCUAUGAUUACAACCUACUGACCUCA | 0.00605 ± 0.0028 |
| GGAGACCUUACUAUACAAGCUACUACGUCA | 0.203 ± 0.029 |
